Hedgehog inh – Hedgehog pathway signaling inhibitors, primary screen, luminescence, Shh-LIGHT2 cells, Gli-luciferase | inhibition, % (no concentration beside the values) | actives 2.1% (n = 22,000) | Shh-LIGHT2 Gli-luciferase reporter, 30 h;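 active = mean inhibition across valid replicates above about 65%, limit read from the data; inconclusive = mean under the limit, yet half or more replicates past it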;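 note: pathway switched on by Shh-conditioned medium diluted 1 in 25 in low serum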
MITF inhib – inhibitors of MITF, primary screen, MITF inhibitor project, cell-based, luminescence; TRPM1 promoter luciferase, 24 h; inhibition, % (test concentration not listed); actives 0.28% (n = 37,000); AID 2240, 2010; in the data active = inhibition above about 85%; inconclusive = no clear call, values can overlap the other calls; inactive = below about 68%;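 note: human melanocyte line stably carrying TRPM1 promoter luciferase reporter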
NOMO-1 viab – NOMO-1 AML cell viability reduction, primary screen, STK33 inhibitor project, CellTiter-Glo luminescence. NOMO-1 AML viability, 72 h. inhibition, % (test concentration not listed). actives 7.5% (n = 37,000); in the data active = inhibition above about 80%; inconclusive = no clear call, values can overlap the other calls
Numbers without * were called inactive; ? = inconclusive; · = no result shown. The list is not random: actives were taken first. Their share in the collection is about 8.1%.

SMILES	Hedgehog inh	MITF inhib	NOMO-1 viab
Cc1ccc(NC(=O)c2cc(=O)[nH]c(=O)[nH]2)cc1	-20	-33	-2
C[C@H]1CN([C@@H](C)CO)C(=O)Cc2cc(NS(=O)(=O)c3ccc(Cl)cc3)ccc2O[C@H]1CN(C)Cc1ccc(-c2ccccc2)cc1	32	26	111*
COc1ccc(NC(=O)Nc2ccc3c(c2)C(=O)N([C@H](C)CO)C[C@@H](C)[C@H](CN(C)Cc2ccc(C(F)(F)F)cc2)O3)cc1	·	-5	49
Cc1ccc(S(=O)(=O)CCSc2sc(C#N)c3c2C(=O)CC(C)(C)C3)cc1	66*	-17	94*
COc1ccc(CNC(=O)C2CCCCC2C(=O)O)cc1 (stereo not given)	·	-16	18
Cc1ccc(S(=O)(=O)N(C)C[C@H]2OCCCC[C@@H](C)Oc3ccc(NS(=O)(=O)c4ccccc4)cc3C(=O)N([C@H](C)CO)C[C@@H]2C)cc1	60	29	36
COc1ccc(S(=O)(=O)Nc2ccc3c(c2)CC(=O)N([C@H](C)CO)C[C@@H](C)[C@@H](CN(C)Cc2ccc(Cl)c(Cl)c2)O3)cc1	31	-6	114*
CC(C)NC(=O)Nc1cccc2c1O[C@H](CN(C)Cc1ccc(Oc3ccccc3)cc1)[C@H](C)CN([C@@H](C)CO)C2=O	-3	-12	-6
C[C@H]1CN([C@@H](C)CO)C(=O)Cc2cc(NC(=O)Nc3ccccc3)ccc2O[C@@H]1CN(C)CC1CC1	·	-9	-1
COc1ccc(NC(=O)Nc2ccc3c(c2)C(=O)N([C@H](C)CO)C[C@H](C)[C@H](CN(C)Cc2ccc(C(=O)Nc4ccccc4N)cc2)O3)cc1	·	-5	39
COc1ccc(-c2nc3ccccc3s2)cc1NC(=S)NC(=O)COc1ccc(C)cc1	·	-8	?
CCn1c(SCC(=O)Nc2sc3c(c2C#N)CCC(C(C)(C)C)C3)nnc1-c1cccc(C)c1 (stereo not given)	·	4	20
COC(=O)[C@H](Cc1ccc(O)cc1)NC(=O)c1cccc(Cl)c1	-16	-4	110*
Cc1noc(C)c1NC(=O)Nc1ccc2c(c1)CC(=O)N([C@H](C)CO)C[C@@H](C)[C@@H](CN(C)Cc1ccc(Oc3ccccc3)cc1)O2	18	-15	32
O=C(O)c1ccccc1S(=O)c1ccc(Cl)cc1 (stereo not given)	-10	8	8
C=CCNC(=O)c1c(NC(=O)C2COc3ccccc3O2)sc2c1CCCC2 (stereo not given)	·	13	74
COc1ccc(NC(=O)Nc2ccc3c(c2)C(=O)N([C@@H](C)CO)C[C@H](C)[C@H](CN(C)Cc2ccc(-c4ccccc4)cc2)O3)cc1	·	24	29
Cc1noc(C)c1CSc1nc2[nH]ncc2c(=O)n1-c1ccccc1	·	15	108*
COc1cccc(Cc2nnc(-c3ccc(-c4cccs4)s3)o2)c1	60	2	9
NC(=O)c1ccc(N2CCN(C(c3ccccc3)c3ccccc3)CC2)nc1	37	-19	109*
C[C@@H]1CN([C@@H](C)CO)C(=O)c2cccc(NC(=O)c3cnccn3)c2O[C@H]1CN(C)Cc1ccc(Cl)c(Cl)c1	-12	36	105*
COc1ccc(NC(=O)CSc2nc3sc4c(c3c(=O)n2-c2ccccc2)CCC4)c([N+](=O)[O-])c1	·	1	20
C[C@@H]1CN([C@H](C)CO)C(=O)c2cc(NS(=O)(=O)c3ccccc3)ccc2O[C@@H]1CN(C)Cc1ccc(Oc2ccccc2)cc1	88*	35	71
COC(=O)c1ccccc1NC(=O)CSc1nc(-c2cccs2)cc(C(F)(F)F)c1C#N	·	28	20
C[C@@H]1CN([C@H](C)CO)C(=O)c2cccc(NC(=O)Nc3ccc(F)cc3)c2O[C@H]1CN(C)Cc1ccc(C(F)(F)F)cc1	22	38	83*
SMILES	Hedgehog inh	MITF inhib	NOMO-1 viab
C[C@@H]1CN([C@@H](C)CO)C(=O)Cc2cc(NC(=O)Nc3ccc(C(F)(F)F)cc3)ccc2O[C@@H]1CN(C)Cc1ccc(Cl)c(Cl)c1	-21	20	115*
COC(=O)c1c(NC(=O)c2cc3ccccc3oc2=O)sc2c1C(C(=O)OC)CC2 (stereo not given)	·	-41	-26
CCN(CC(=O)Nc1cc([N+](=O)[O-])ccc1C)S(=O)(=O)c1ccc(C)cc1	·	15	0
C[C@H]1CN([C@@H](C)CO)C(=O)c2cc(NS(C)(=O)=O)ccc2O[C@H]1CN(C)Cc1ccc(Cl)c(Cl)c1	·	-9	14
COc1ccc(S(=O)(=O)Nc2ccc3c(c2)C(=O)N([C@@H](C)CO)C[C@@H](C)[C@H](CN(C)Cc2ccc(C(=O)Nc4ccccc4N)cc2)O3)cc1	·	9	40
CC(=O)c1c(C)nn(CC(O)COc2ccc(C(=O)c3ccc(Cl)cc3)cc2)c1C (stereo not given)	·	34	69
O=C(CSc1nc2ccc([N+](=O)[O-])cc2[nH]1)Nc1ccc2c(c1)OCCO2	·	-5	25
Oc1c(C(Nc2ccccn2)c2ccccn2)cc(Cl)c2cccnc12 (stereo not given)	·	56	112*
Cc1ccc(NC(=O)CSc2nnc(C)n2-c2ccccc2)cc1C	·	-12	0
